# Experimental data published in PubChem BioAssay (NCI).
# About 79,000 compounds went through this panel and 15% of them were active in at least one assay; those are over-represented in the sample as a whole. A number with no mark means an inactive call. Active and inactive are the calls of the source. Rule as the data show it: active = growth inhibition above about 70%; inactive = the rest.
# Columns and labels:
# [1] = NCI Yeast Anticancer Drug Screen. Data for the rad50 strain (AID 155);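 also: 0% = growth of vehicle-only cultures of the same strain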; details: S. cerevisiae rad50 strain growth inhibition; at 50.0 µM; hits give high values
# In short: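 Cells are treated with compound, grown, and their growth is then scored against vehicle-only cultures of the same repair-deficient yeast strain.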
# [2] = NCI Yeast Anticancer Drug Screen. Data for the mec2-1 strain (AID 157); details: S. cerevisiae mec2-1 strain, at 50.0 µM, hits give high values
# In short: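 Using mec2-1 yeast: add compound, measure growth, express inhibition versus vehicle-treated cultures.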
# [3] = NCI Yeast Anticancer Drug Screen. Data for the sgs1 mgt1 strain (AID 161);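 also: 0% = growth of cultures given vehicle only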; details: S. cerevisiae sgs1 mgt1 strain, at 50.0 µM, hits give high values
# In short: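 Compounds are added to genetically altered yeast, and growth is compared with cultures given vehicle alone to give percent inhibition.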
# [4] = NCI Yeast Anticancer Drug Screen. Data for the cln2 rad14 strain (AID 165);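 also: 0% = growth equal to vehicle treated cultures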; details: S. cerevisiae cln2 rad14 strain, at 50.0 µM, hits give high values
# In short: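 Yeast strain cln2 rad14, bearing defects in cell cycle control and DNA repair, serves as the test system; values reflect growth inhibition compared with vehicle.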
# [5] = NCI Yeast Anticancer Drug Screen. Data for the bub3 strain (AID 167); details: S. cerevisiae bub3 mutant strain, at 50.0 µM, hits give high values
# In short: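 Part of a panel of yeast mutants defective in DNA damage repair or cell cycle regulation. Each strain is grown with compound, and inhibition is calculated relative to solvent-treated cultures.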
# [6] = NCI Yeast Anticancer Drug Screen. Data for the mlh1 rad18 strain (AID 175); details: S. cerevisiae mlh1 rad18 strain growth inhibition; at 50.0 µM; hits give high values
# In short: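 Steps: expose repair-defective yeast to compound; measure growth; express inhibition against vehicle-treated controls.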
Structure (SMILES),growth inhibition [1],growth inhibition [2],growth inhibition [3],growth inhibition [4],growth inhibition [5],growth inhibition [6]
N/N=C(\NN)c1ccccc1,11.7%,12.2%,-4.2%,-47.5%,0.75%,11.7%
NC(Cc1c(F)c(F)c(F)c(F)c1F)C(=O)O (stereo unspecified),-2.6%,2.95%,11.2%,-11.3%,-12.1%,-7.4%
CCCCCCC(O)CCCCCCCCCCC(=O)O (stereo unspecified),-14.3%,0.1%,16.4%,-25.4%,-6.8%,19.7%
CC(=O)N(C(=O)CC(=O)N/N=C\c1ccc(Br)c(N(CCC#N)CCC#N)c1)c1ccc(Cl)cc1,7.7%,0.6%,8.1%,-7.8%,6.2%,-3.35%
O=C(NC(=O)C1CCC(=O)N1Cc1ccccc1)NC1CCC(=O)N1Cc1ccccc1 (stereo unspecified),3.35%,3.1%,-26.1%,1.8%,0.85%,17.2%
Cc1ccc(C(=O)c2c(C)cccc2C(=O)O)c(C)c1,-0.95%,-2.1%,8.45%,12.6%,-3.85%,29.4%
O=C1C=C(N2CCCC2)CC1,18.2%,3.1%,-0.2%,-43%,-17.1%,6.25%
O=C1C(Cl)N(c2ccccc2[N+](=O)[O-])C1c1c[nH]c2ccccc12 (stereo unspecified),-13.6%,-22.6%,3.65%,-19.9%,-26.2%,-31.7%
CCOC(=O)CCCC(NC(=O)c1ccc(N2CCN(c3c(N)nc(N)nc3NC)CC2)cc1)C(=O)OCC (stereo unspecified),9.95%,5.75%,-0.4%,6.55%,-3.95%,-2.3%
CCCC(=O)OC1=CC(=O)c2ccccc2C1=O,22.9%,16.6%,29.1%,26.5%,-10.2%,6.3%
CC(=O)NCCc1[nH]cnc1N=Nc1ccc(Br)cc1,0.95%,39.4%,14.7%,-6.15%,52.1%,27.3%
CC(C)CSC(SCC(C)C)C(O)C(O)C(O)CO (stereo unspecified),-6.85%,3%,5.4%,-35.2%,10.2%,6%
O=C(O)COCC(=O)N(CCOCCN(Cc1ccccc1)C(=O)COCC(=O)O)Cc1ccccc1,-18.4%,0.75%,7.25%,26.6%,0.7%,4.1%
c1csc(-c2nc3sc(-c4cccs4)nc3s2)c1,3.4%,-9.75%,1.9%,-18.8%,-16.6%,-2.4%
OCCNCN(CNCCO)c1nc(N(CNCCO)CNCCO)nc(N(CNCCO)CNCCO)n1,55.6%,19.7%,32.6%,-49.5%,2.8%,12.4%
O=C(N/C(=C\c1ccc([N+](=O)[O-])cc1)c1nc2ccccc2[nH]1)c1ccccc1,29.1%,6.55%,8.35%,-37.9%,17.9%,23.8%
O=C(O)C1CCN(C(=O)Cc2c3ccccc3cc3ccccc23)CC1,20.9%,3.9%,-3.45%,-2.5%,-6.85%,22.7%
CCCCCCCCCCCC[N+]1(C)CCS(=O)CC1 (stereo unspecified),84.7% (active),84.3% (active),80% (active),70.7% (active),63.4%,85.3% (active)
CCC(=O)NN1C(=O)c2ccccc2C1=O,-13.8%,-15.4%,-23.4%,-13.2%,-16.5%,-10.2%
COc1ccc(CCN(C)C2c3ccccc3C=Cc3ccccc32)cc1OC,30.5%,2.4%,3.35%,-16.2%,-1.85%,8.65%
O=c1c2c(-c3ccccc3)onc2n(-c2ccccc2)c(=O)n1-c1ccccc1,-20.4%,4.5%,13.2%,-10.6%,-4.2%,36.5%

Structure (SMILES),growth inhibition [1],growth inhibition [2],growth inhibition [3],growth inhibition [4],growth inhibition [5],growth inhibition [6]
N#Cc1c(-c2ccc(Cl)cc2)cn2c1[nH]c(=O)c1c3c(sc12)CCCC3,13.2%,10.2%,0.15%,-6.8%,-4.25%,1.35%
CC(C)CC(NC(=O)c1cc([N+](=O)[O-])cc([N+](=O)[O-])c1)C(=O)O (stereo unspecified),-2%,-2.7%,16.1%,8.5%,-41.2%,-5.5%
c1ccc2c(c1)C1c3ccccc3C2C2OC12 (stereo unspecified),14.2%,1.5%,-4%,-2.9%,-10.1%,34.4%
C/C(=C/CCl)[N+](=O)[O-],36.4%,-10.4%,-4.95%,-7.35%,-8.95%,14.1%
O=C1c2cc(Cl)ccc2-c2ccc(Cl)cc21,2.75%,2.85%,-4.85%,-11.8%,-1.2%,1.05%
O=C(CCCl)Nc1cccc(CCC(=O)c2ccccc2NC(=O)CCCl)c1,-8.1%,-18.1%,-4.2%,-15.9%,-7.1%,-10.4%
O=C(O)/C=C\C(=O)Nc1ccc(S(=O)(=O)Nc2nccs2)cc1,-0.8%,-3.45%,-15.2%,2.6%,1.6%,-10.1%
COc1ccccc1NC=O,-1.5%,-25.1%,-3.65%,16.8%,-7.4%,2.55%
CCCCCCCCNC(=O)/C(=C\c1ccc(/C=C(/NC(=O)c2ccccc2)C(=O)NCCCCCCCC)cc1)NC(=O)c1ccccc1,-14%,-23.4%,-20.4%,11.7%,-17.9%,-4%
CCCCC(O)(CCCC)C(C)(C)C,3.7%,4.05%,0.6%,-30.9%,-0.2%,9.3%
CSc1ncc(CO)c(NC(C)(C)C)n1,2.65%,5.7%,0.55%,-19.8%,-0.75%,10.5%
O=C(OCc1ccccc1)C1CC1 (tested in a mixture with another compound),12.1%,14.8%,15.4%,6.1%,20.8%,25.2%
CC(C)C[C@H](NC(=O)[C@H](CCc1ccccc1)NC(=O)c1ccc2ccccc2n1)B(O)O,60.8%,64.7%,55.5%,73.8% (active),84.7% (active),82.5% (active)
COC(=O)c1cc2ccccc2c2c3c(ccc12)OCO3,9.4%,-0.15%,-10.3%,-43.6%,-4.05%,-14.3%
NC(=O)C(=O)N/N=C(\CC1(O)C(=O)Nc2ccccc21)c1ccc2ccccc2c1 (stereo unspecified),17.4%,16.5%,7.5%,48.5%,35%,12.1%
O=[N+]([O-])c1ccc(OCCSc2ccccc2)cc1,9%,33%,55%,12.6%,60.2%,12.8%
Cc1cccc2c1Oc1ccccc1C2N1C(=O)c2ccccc2C1=O (stereo unspecified),6.65%,2.5%,4.9%,25.4%,9.95%,6.35%
CCOC(=O)C(NC(=O)c1cccc(Cl)c1)(N1CCN(c2cc3c(cc2F)c(=O)c(C(=O)O)cn3CC)CC1)C(F)(F)F (stereo unspecified),-7.7%,-39.5%,-18.3%,4.45%,-16.8%,-23.6%
NC(=O)CCN(CCC(N)=O)c1ccc2c(c1)C(=O)c1ccccc1-2,-7.3%,-6.05%,-8%,-22.9%,15.5%,-14.9%
NC(=O)SCCC(N)C(=O)O (stereo unspecified),8.4%,27.5%,3%,12.7%,17.9%,-4.9%
